This passage reports z-score and composite z-score results from PubChem BioAssay.

Calls of active or inactive are those of the source.

Experiment [1] can be described thus: E. coli DRC41 culture turbidity changes, primary screen, E. coli filamentation inducer project, strain DRC41, OD650, 48 h (AID 1152).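 Further: E. coli MC1000 strain DRC41 lacking acrAB efflux pump and sulA.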 Particulars: E. coli DRC41 (acrAB sulA), higher = more signal, called active from +8 up or from −8 down.
Experiment [2] in a line: small-molecule binders of probe aLefty1, primary screen, biochemical, small-molecule microarray, 635/667 nm fluorescence (AID 1153).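 Further: score merges spot fluorescence with signal-to-noise ratio from the scanned slide images.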 Particulars: higher = more signal.
Experiment [3] can be described thus: PSAC antagonists in infected red cells, primary screen, cell-based, P. falciparum Indochina, OD700, 1 h (AID 1154). Particulars: P. falciparum Indochina infected RBC osmotic lysis, higher = more signal, called active from +8 up or from −8 down.
A short description of experiment [4]: PSAC antagonists in infected red cells, primary screen, cell-based, P. falciparum Indochina, OD700, 2 h (AID 1155).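 Further: lysis reports solute entry through the parasite surface anion channel PSAC; channel blockers reduce lysis of infected cells.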 Particulars: P. falciparum Indochina infected erythrocytes, osmotic lysis OD700; higher = more signal, called active from +8 up or from −8 down.
The nature of experiment [5]: osmotic lysis modulators in infected erythrocytes, primary screen, PSAC antagonist project, cell-based, P. falciparum Indochina, OD700, 3 h (AID 1156). Particulars: higher = more signal, called active from +8 up or from −8 down.
The nature of experiment [6]: PSAC antagonists in infected red cells, primary screen, cell-based, P. falciparum Indochina, OD700, 18 h (AID 1157). Particulars: P. falciparum Indochina infected erythrocytes, osmotic lysis OD700, 18 h; higher = more signal, called active from +8 up or from −8 down.
Experiment [7] is described as follows: modulators of S6 phosphorylation in cells, primary screen, cell-based, A549, cytoblot, luminescence, serum-stimulated (AID 1158).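 Further: serum-stimulated A549 lung adenocarcinoma cells; signal is phosphorylated S6 detected by cytoblot immunostaining with HRP secondary.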 The conditions noted are these: A549 phospho-S6 cytoblot, 5 h, higher = more signal.
Experiment [8] addresses NADPH oxidase 2 (Homo sapiens) (UniProt P04839). Kind of experiment: NOX2-dependent H2O2 signal modulators, primary screen, NOX inhibitor project, cell-based, HEK293-NOX2, PMA-stimulated, Amplex Red fluorescence (AID 1159). Further: test concentration not given here. Particulars: 45 min, higher = more signal, called active from +8 up or from −8 down.
The target of experiment [9] is NADPH oxidase 4 (Homo sapiens) (UniProt Q9NPH5). The experiment in a line: NOX4-dependent H2O2 signal modulators, primary screen, NOX inhibitor project, cell-based, HEK293-NOX4, tetracycline-induced, Amplex Red fluorescence (AID 1160). Particulars: 45 min, higher = more signal, called active from +8 up or from −8 down.
Sequence of NADPH oxidase 4 (Homo sapiens) (Q9NPH5 whole entry, looked up): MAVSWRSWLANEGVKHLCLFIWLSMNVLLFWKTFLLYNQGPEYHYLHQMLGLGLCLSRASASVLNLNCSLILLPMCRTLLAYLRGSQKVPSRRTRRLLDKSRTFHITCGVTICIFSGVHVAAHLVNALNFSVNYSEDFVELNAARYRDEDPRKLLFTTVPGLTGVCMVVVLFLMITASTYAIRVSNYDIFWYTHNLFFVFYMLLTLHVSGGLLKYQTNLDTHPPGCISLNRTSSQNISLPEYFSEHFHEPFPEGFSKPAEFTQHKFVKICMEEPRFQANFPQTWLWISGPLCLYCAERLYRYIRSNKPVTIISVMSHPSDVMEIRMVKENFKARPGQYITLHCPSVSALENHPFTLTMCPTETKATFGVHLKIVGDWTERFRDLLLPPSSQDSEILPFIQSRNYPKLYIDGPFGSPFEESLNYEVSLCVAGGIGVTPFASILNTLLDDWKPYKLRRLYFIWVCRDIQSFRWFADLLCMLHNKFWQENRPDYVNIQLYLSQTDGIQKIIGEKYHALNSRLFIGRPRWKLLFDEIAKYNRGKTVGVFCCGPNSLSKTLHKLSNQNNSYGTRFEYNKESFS
Experiment [10] has as its target NADPH oxidase 5 (Homo sapiens) (UniProt Q96PH1). The experiment in a line: NOX5-dependent H2O2 signal modulators, primary screen, NOX inhibitor project, cell-based, HEK293-NOX5, Amplex Red fluorescence (AID 1161). Particulars: HEK293-NOX5, ionomycin, 45 min, higher = more signal.

Sequence of NADPH oxidase 2 (Homo sapiens) (P04839 whole entry, looked up): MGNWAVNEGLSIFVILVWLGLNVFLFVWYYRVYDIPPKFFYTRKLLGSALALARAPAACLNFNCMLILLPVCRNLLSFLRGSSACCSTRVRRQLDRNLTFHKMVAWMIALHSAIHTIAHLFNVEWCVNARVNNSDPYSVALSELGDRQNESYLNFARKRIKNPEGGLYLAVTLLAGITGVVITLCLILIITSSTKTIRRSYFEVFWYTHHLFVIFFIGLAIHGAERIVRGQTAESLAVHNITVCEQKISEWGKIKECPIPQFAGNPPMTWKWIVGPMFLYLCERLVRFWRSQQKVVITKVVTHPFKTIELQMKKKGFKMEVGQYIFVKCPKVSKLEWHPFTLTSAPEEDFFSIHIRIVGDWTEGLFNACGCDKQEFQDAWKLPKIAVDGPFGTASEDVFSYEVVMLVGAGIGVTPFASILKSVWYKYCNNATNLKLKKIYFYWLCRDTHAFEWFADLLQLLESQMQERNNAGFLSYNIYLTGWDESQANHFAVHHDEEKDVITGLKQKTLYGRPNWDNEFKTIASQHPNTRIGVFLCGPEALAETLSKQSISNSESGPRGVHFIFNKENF
Sequence of NADPH oxidase 5 (Homo sapiens) (Q96PH1 whole entry, looked up): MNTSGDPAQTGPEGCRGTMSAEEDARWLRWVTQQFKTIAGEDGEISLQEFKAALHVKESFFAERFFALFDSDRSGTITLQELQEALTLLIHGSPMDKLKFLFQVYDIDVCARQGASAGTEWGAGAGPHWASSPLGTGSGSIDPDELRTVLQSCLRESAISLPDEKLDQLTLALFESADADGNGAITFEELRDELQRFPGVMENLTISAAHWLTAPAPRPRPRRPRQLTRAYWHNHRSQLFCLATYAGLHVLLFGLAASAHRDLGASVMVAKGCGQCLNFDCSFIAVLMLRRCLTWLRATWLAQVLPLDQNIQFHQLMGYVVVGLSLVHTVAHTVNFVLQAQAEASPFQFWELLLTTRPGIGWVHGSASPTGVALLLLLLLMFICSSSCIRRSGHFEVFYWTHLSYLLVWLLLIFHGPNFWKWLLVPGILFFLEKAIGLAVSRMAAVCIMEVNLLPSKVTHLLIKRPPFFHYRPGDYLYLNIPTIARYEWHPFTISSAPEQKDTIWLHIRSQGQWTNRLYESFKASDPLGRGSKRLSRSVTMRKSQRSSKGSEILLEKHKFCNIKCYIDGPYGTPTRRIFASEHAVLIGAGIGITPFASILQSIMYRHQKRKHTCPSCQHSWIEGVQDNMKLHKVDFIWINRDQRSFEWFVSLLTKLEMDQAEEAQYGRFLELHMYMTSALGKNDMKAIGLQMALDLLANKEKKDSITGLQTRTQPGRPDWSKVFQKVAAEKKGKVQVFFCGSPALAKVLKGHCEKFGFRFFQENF

On to `COCCCNC(=O)[C@@]1(c2ccc([N+](=O)[O-])cc2)CC(=O)N(C2CCCCC2)[C@@H]1c1ccc(CO)cc1`, for which the z-score is 0.857 (inactive) in experiment [1]; 1.93 (inactive) in [3]; 0.349 (inactive) in experiment [4]; 1.76 (inactive) in experiment [5]; 0.499 (inactive) in [6]; -0.203 in experiment [7]. Moreover, the z-score in experiment [8] is 0.929 (inactive); in [9], 0.721 (inactive); in experiment [10], 0.537. In experiment [2], this molecule gave a composite z-score of -0.602.

For `COc1ccc([Si](C)(C)[C@H]2[C@H](CCO)O[C@@]3(C(=O)N(Cc4ccc(N5CCCCC5=O)cc4)c4ccccc43)[C@@H]2C)cc1`, the z-score was 0.178 (inactive) in [1]; 29.4 (active) in experiment [3]; 25.6 (active) in experiment [4]; -0.512 (inactive) in experiment [5]; 2.98 (inactive) in experiment [6]; 1.26 in [7]. Further, the z-score in experiment [8] was 1.11 (inactive); in [9], 0.347 (inactive); in experiment [10], 1.5. Also, in [2], the composite z-score was 0.0361.

As for `O=C1c2ccccc2[C@](Cc2ccccc2I)(C(=O)O)[C@H](c2ccc(CO)cc2)N1C1CCCCC1`, the z-score was 2.84 (inactive) in experiment [1]; 3.72 (inactive) in experiment [3]; 0.525 (inactive) in experiment [4]; 0.974 (inactive) in [5]; -0.339 (inactive) in experiment [6]; 2.86 in [7]. The z-score was 1.06 (inactive) in experiment [8], -0.737 (inactive) in experiment [9] and -0.473 in experiment [10]. For the same molecule, the composite z-score in experiment [2] was found to be 0.138.

As for `C[C@H]1NC(=O)[C@@H](C)NC(=O)[C@@]23C(=O)N[C@@H](Cc4ccccc4)C2[C@H](C)[C@@]2(C)O[C@H]2C3/C=C/C/C=C\CNC1=O` (stereo not given in full), the z-score in experiment [1] was 2.35 (inactive); in experiment [3], 1.27 (inactive); in experiment [4] it was 0.279 (inactive); in [5], 0.234 (inactive); in [6] it was 0.157 (inactive); in experiment [7], 0.52. Also, the z-score was 0.248 (inactive) in experiment [8], -0.848 (inactive) in experiment [9] and 0.442 in experiment [10]. This molecule also had a composite z-score in [2] of -0.245.

Turning to `COCCOC(=O)N1C(=O)[C@@]2(c3cc(C#CCCO)ccc31)[C@H](c1ccc(O)cc1)N1[C@H](c3ccccc3)[C@H](c3ccccc3)OC(=O)[C@H]1[C@@H]2C(=O)Nc1nc2ccccc2s1`, the z-score in [1] is 1.45 (inactive); in experiment [3], 2.22 (inactive); in [4] it was 1.59 (inactive); in [5], 0.577 (inactive); in [6], 1.73 (inactive); in [7] it was 0.897. Moreover, the z-score is 0.928 (inactive) in experiment [8], -0.161 (inactive) in [9] and 1.21 in experiment [10]. Further, the composite z-score in experiment [2] came to 0.345.

In the case of `COCC(=C=CC[C@H](O)c1ccc(OCCO)cc1)C[C@H](O)c1ccccn1`, the z-score was 1.36 (inactive) in [1]; 8.89 (active) in experiment [3]; 0.989 (inactive) in [4]; 0.938 (inactive) in experiment [5]; 0.48 (inactive) in experiment [6]; -0.324 in experiment [7]. The z-score in experiment [8] is 2.36 (inactive); in [9] it was 1.71 (inactive); in experiment [10], 1.32. In addition, the composite z-score in [2] was -0.194.

Regarding `CCC(=O)[C@]12O[C@@]3([C@@H]4C(=O)OCC[C@@H]41)N(Cc1ccccc1)C(C)=C(C(=O)OC)[C@@H](c1ccccc1)N3C2=O`, the z-score in experiment [1] is 0.57 (inactive); in experiment [3], 0.34 (inactive); in experiment [4], -1.22 (inactive); in experiment [5], 0.573 (inactive); in experiment [6], -1.74 (inactive); in experiment [7] it was 0.21. In addition, the z-score in [8] was 1.2 (inactive); in [9], 0.785 (inactive); in [10], 0.538. In experiment [2], this molecule registered a composite z-score of -0.243.

In the case of `CO[C@@H]1COC(=O)[C@H](COCc2ccccc2)NC(=O)CC=C[C@@H](C)[C@H](OC)COC(=O)[C@H](COCc2ccccc2)NC(=O)CC=C[C@H]1C`, the z-score is -0.207 (inactive) in experiment [1]; -0.279 (inactive) in experiment [3]; -0.562 (inactive) in [4]; -0.646 (inactive) in [5]; -1.73 (inactive) in experiment [6]; 0.37 in experiment [7]. The z-score is 1.15 (inactive) in experiment [8], 0.931 (inactive) in experiment [9] and 0.314 in experiment [10]. Moreover, the composite z-score in experiment [2] was 0.113.

In the case of `O=C(NCc1ccccc1)[C@@]1(CCS(=O)(=O)c2ccccc2)COC(c2ccc(OCCCO)cc2)=N1`, the z-score in [1] is 2.13 (inactive); in experiment [3], 30.4 (active); in [4], 25.8 (active); in experiment [5], 3.7 (inactive); in [6], 5.53 (inactive); in experiment [7] it was 2.54. Also, the z-score in [8] was -2.26 (inactive); in experiment [9], -0.0883 (inactive); in [10], -2.24. In addition, the composite z-score in experiment [2] stood at 0.715.

In the case of `C=CCC(OC(C)=O)[C@@H]1[C@@H](N(Cc2cc3ccccc3o2)C(=O)Cc2ccc(F)cc2)c2cc(OCCCO)ccc2N1C(=O)c1ccc(-c2ccccc2)cc1` (stereo not given in full), the z-score was 1.66 (inactive) in experiment [1]; -0.171 (inactive) in experiment [3]; 0.229 (inactive) in experiment [4]; -0.454 (inactive) in [5]; 0.0413 (inactive) in [6]; 0.437 in [7]. In addition, the z-score is 0.578 (inactive) in experiment [8], 0.684 (inactive) in experiment [9] and 0.314 in experiment [10]. Further, in experiment [2], the composite z-score stood at 0.0091.

For the molecule `CCOC(=O)C1=CC[C@@H](c2ccc(-c3ccc(OCc4ccccc4)cc3)c(OC)c2)N(S(=O)(=O)c2ccc(C)cc2)[C@H]1c1ccccc1`, the z-score in experiment [1] is -0.0232 (inactive); in [3], 2.67 (inactive); in experiment [4], 1.86 (inactive); in [5] it was 0.487 (inactive); in experiment [6] it was 1.22 (inactive); in experiment [7], -0.533. Moreover, the z-score is 1.31 (inactive) in experiment [8], 0.643 (inactive) in experiment [9] and 0.429 in [10]. Besides, the composite z-score in experiment [2] worked out at 0.404.

With `C=CCOC(=O)[C@@H]1[C@H]2C(=O)O[C@H](c3ccccc3)[C@H](c3ccccc3)N2[C@H](c2ccc(OCCOC(=O)[C@H]3C[C@H]4C(=O)N5CCC[C@H]5C(=O)N4[C@H]3c3ccc(O)cc3)cc2)[C@@]12C(=O)Nc1ccccc12`, the z-score in [1] is 2.34 (inactive); in [3], 3.21 (inactive); in experiment [4], 0.288 (inactive); in [5], -2.79 (inactive); in [6] it was -1.39 (inactive); in [7] it was 0.557. Further, the z-score was 1.56 (inactive) in experiment [8], 0.0128 (inactive) in [9] and 2.16 in [10]. Moreover, the composite z-score in experiment [2] was 0.244.

With `CCCC=C(CCC)[C@@H](NS(=O)(=O)c1cccc(C(F)(F)F)c1)c1ccc(C(=O)OC)cc1`, the z-score in experiment [1] is -0.77 (inactive); in experiment [3] it was -0.82 (inactive); in [4] it was -0.868 (inactive); in [5] it was -0.723 (inactive); in [6], -1.41 (inactive); in experiment [7] it was 0.213. Besides, the z-score in [8] is 0.139 (inactive); in experiment [9], 0.449 (inactive); in experiment [10], 1.87. The molecule further came in with a composite z-score in experiment [2] of 1.6.
